Laboratory results reported in the supplement of paper PMC11417369.
Over roughly 25,000 sequences, “ln(normalized median fluorescence intensity)” has its median near 9.3; the highest 2% begin near 10. For the sample, the highest values were picked, then their nearest neighbours and some sequences at random.

Tested on: PF3D7_0420300 AP2 domain 1 (GST-tagged)
Assay: gcPBM binding intensity (ln(normalized median fluorescence intensity)); higher = stronger DNA binding
How it was run: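 Binding of GST-tagged P. falciparum DNA-binding domains, expressed in E. coli and used at about 25 μg on average, was carried out for 1 h in 1× PBS containing 1% milk, 0.2 mg/ml BSA, 0.5% salmon testes DNA and 0.03% Triton X-100. The target was an Agilent 4 × 180k array of primer-extended double-stranded 36-bp intergenic genomic probes plus negative controls, read with Alexa488 anti-GST antibody at 488 nm. Binding intensity is the highest Masliner-normalised natural-log median intensity across replicate spots of either probe orientation.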

Sequence	gcPBM binding intensity (ln)
GGCATACACAGACACACACACACACCCACATATATA [CACACA_site591]	10.3
AATATATATATATGTACACACTCCAATACATATACA [CACACA_site2682]	9.42
CCTTTATTAAATAAATGTACATATTTTTGTGTTCTT [XGTACX_site2052]	9.4
ATACATCAAGGACACACACACACACCCACACCCACA [CACACA_site8013]	10.3
TTCAAAGACACAATCACACACATACATAAATATACA [CACACA_site687]	9.84
TTGTTAATAAAAATATTGGAAAGTTTATAAAATTTT [CACACA_negctrl_site1487]	8.9
AAAATTATTTAGTAAGTGCAAAAAAAAAAAAAAAAA	8.78
AATATAAACACAAACACACACATATATATATATATA [CACACA_site4307]	9.68
AAAAAAATAAATAAGACACACACAAAAAAAAAAAAA [CACACA_site8404]	9.97
CACAGATATATACATACACACATATATACACATATA [CACACA_site6323]	9.72
TACACAAGCAGACACACACACATATATATATATATA [CACACA_site1270]	9.72
GTTACACCAACAAACACACACACACCCACCCACAAA [CACACA_site2427]	10.2
AGCAAAAATTAAATAAATAAATATATATATATATAT [TGCATGCA_negctrl_site449]	9.12
AAAACACCCAAACACACACACACATATATATATATA [CACACA_site9119]	10.1
CAAACCCACGGACACACACACACAAAAATGATTAAA [CACACA_site5365]	9.93
TAAAATATAATAAAATGTACACGCATGCAATAGAAT [XGTACX_site7434]	9.65
ATTAAACCGTGGGAGCACACACACACACACACACAT [TGCATGCA_negctrl_site72]	10.8
TCTTAAAAAATAGGGACACGTAAATATAATATATAA [CACACA_negctrl_site554]	9.4
TACAGACATACATACACACATACATATATATATATA [CACACA_site1940]	9.67

Sequence	gcPBM binding intensity (ln)
TATATATATAGACACACACACACATATATATATATA [CACACA_site9366]	10
ATATATATATAATAAGTGCAAAAAAAAGAAAAAAAT	9.74
AAAAAAAACAAATACACACGCACACCGAAAAAAAAA [CACACA_site803]	10
ATAGTAATAGAATGATTGCACTTAAATTTTCCCTCT	9.19
CATATTTTTTCTTAAACACACACATATATATATATA [CACACA_site8920]	9.61
ATTAGTTTTATATATAGTACATATAATTTTGAAGGT [XGTACX_site7445]	9.2
TAAAAAATAAAAATTGCACACTAAAAAATTACGCAC [CACACA_site9129]	9.48
TAAATAAATACATACACACACATACCTATATTTATA [CACACA_site7466]	9.93
AAAAAAATTCTTGGCGCACACACTTTAAAAATTAAA [CACACA_site597]	9.24
AAATGAATAAATAGGTCACACACAAATATATATAAA [CACACA_site8764]	9.91
TAATAACTACAAAAAAAAAAGAAAAATAGAAAAAGG [CACACA_negctrl_site1102]	9.55
AAAATAAAATATTTCTGTACTTATAACTATTCTATA [XGTACX_site8007]	9.14
TGATGATATAAAAACACACACATATAATATAATACT [CACACA_site1208]	10
TTTTCAATTTTTTATGAACACACAAAAAAAAAAAAA [CACACA_site8808]	8.77
TGGAAAAATAGGCACACACACATATATACATATATA [CACACA_site1297]	10
GCCATTGTACCATCCACACACATATAAATATGTATA [CACACA_site7303]	9.85
AATAAAAAAGAATATACACACATAAATATAAAATAT [CACACA_site683]	9.9
AAATATATATATAGTACATGCAGTAGATAATTTAAT [TGCATGCA_site299]	9.51
ATTTATTTATATAATACACACAAATATCTTAATGAA [CACACA_site6064]	9.39

Sequence	gcPBM binding intensity (ln)
TATTTATGTATATGCTGTACGCATTTGTGAAACATA [XGTACX_site4688]	9.06
TTTTTTTTTTTTTGTAGTACATTATGTATATTTTTA [XGTACX_site7810]	9.23
AAAAAAATAAAGGATATACACACTAATTATATATAT [CACACA_site2812]	9.64
ATAATATAGAAACACACACACATATATATATACATT [CACACA_site555]	10.2
CACAAAAATAAACACACACACATATATATTTATTAT [CACACA_site5923]	10.2
TATTTTAATGAAGCATTTAAGGGAAAAAAAAAAAAA [TGCATGCA_negctrl_site606]	8.85
TAGATACAGAAACACACACACACATACATATATACA [CACACA_site3437]	10.2
AATATGTAGTAATCAAGTACTAATGTCTTAATTCGG [XGTACX_site308]	9.27
TATATATATATGTGTATACACACCTGATAAAGGTAT [CACACA_site2653]	9.42
AAAAAAAAAAAACATACACACATACATACCTATATA [CACACA_site6575]	9.78
TATGCAAGGAACCACACACACACACCCAAATGTATA [CACACA_site750]	10.1
TATATAAAAATATACACACACAAATGTATATATATA [CACACA_site220]	9.68
TGTCATGATACATACACACACATACCCATACCCATA [CACACA_site5211]	9.88
ATTTGGCATAAACACACACACACACCCACCCACATA [CACACA_site8096]	10.4
CAAAAGAAGGTAAACACACACACACGCATACAAAAA [CACACA_site7724]	10.1
TATATTTAATTATTATGTACTTATAATTTTTGAAAG [XGTACX_site8548]	8.95
TCCTACATATAAAAATGTACCCATTGTTTTTTTTTT [XGTACX_site7205]	9.11
TGAGATAACAAAAGTTGTACTTTTTTTTTTTTTTTT [XGTACX_site3004]	8.89
TCTAATGATATATACACACACATATAGATTTATATA [CACACA_site7044]	9.64
